From PubChem BioAssay (NCI)
The panel holds about 83,000 compounds, 20% with a hit somewhere; the sample as a whole holds those more often.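 For each line, cells grew in 96-well plates with the test compound present at a single concentration for 48 hours.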 The source made the active and inactive calls. The calls were made as follows: active = growth percent below 10; inactive = the rest.

Legend:
Experiment in all cases: NCI-60 one-dose screen, 48 h (100 = growth as untreated, 0 = no growth, -100 = all killed)
Conditions in all cases: 10 µM unless noted
SK-MEL-2 melanoma = system: SK-MEL-2 melanoma
EKVX NSCLC = system: EKVX NSCLC
SN12C renal = system: SN12C renal
UO-31 renal = system: UO-31 renal
TK-10 renal = system: TK-10 renal
ACHN renal = system: ACHN renal
CAKI-1 renal = system: CAKI-1 renal
A498 renal = system: A498 renal
CCRF-CEM leukemia = system: CCRF-CEM leukemia
MOLT-4 leukemia = system: MOLT-4 leukemia
SR leukemia = system: SR leukemia
OVCAR-8 ovarian = system: OVCAR-8 ovarian
OVCAR-5 ovarian = system: OVCAR-5 ovarian
OVCAR-4 ovarian = system: OVCAR-4 ovarian
SK-OV-3 ovarian = system: SK-OV-3 ovarian
IGROV1 ovarian = system: IGROV1 ovarian
OVCAR-3 ovarian = system: OVCAR-3 ovarian
HS 578T breast = system: HS 578T breast
NCI/ADR-RES ovarian = system: NCI/ADR-RES ovarian

Measured: growth

CCNC(=S)n1nc(SC)c(C(=O)OCC)c1N
inactive: SK-MEL-2 melanoma 105% | EKVX NSCLC 101% | SN12C renal 97.6% | UO-31 renal 77.8% | TK-10 renal 106% | ACHN renal 96.7% | CAKI-1 renal 86.7% | A498 renal 97.5% | CCRF-CEM leukemia 106% | MOLT-4 leukemia 81.3% | SR leukemia 89.2% | OVCAR-8 ovarian 110% | OVCAR-5 ovarian 84.8% | OVCAR-4 ovarian 96.7% | SK-OV-3 ovarian 94% | IGROV1 ovarian 90.6% | OVCAR-3 ovarian 97.7% | HS 578T breast 110% | NCI/ADR-RES ovarian 94.8%

Nc1nc(Nc2cccnc2)sc1C(=O)c1ccccc1F
active: UO-31 renal 9.16% | ACHN renal 9.23% | CAKI-1 renal -3.89% | CCRF-CEM leukemia 4.65% | OVCAR-3 ovarian 9.96%
inactive: SK-MEL-2 melanoma 48.5% | EKVX NSCLC 50.7% | SN12C renal 36.8% | TK-10 renal 54.6% | A498 renal 26.4% | MOLT-4 leukemia 26.8% | SR leukemia 19.1% | OVCAR-8 ovarian 31.8% | OVCAR-5 ovarian 26.2% | OVCAR-4 ovarian 80.7% | SK-OV-3 ovarian 85.9% | IGROV1 ovarian 21.3% | HS 578T breast 58.1% | NCI/ADR-RES ovarian 48.3%

Nc1ccc(/C=N/Nc2ccnc3c(N)cccc23)c2cccnc12
inactive: SK-MEL-2 melanoma 87.9% | EKVX NSCLC 32.2% | SN12C renal 71.1% | CAKI-1 renal 31.9% | A498 renal 77% | OVCAR-5 ovarian 13.9% | SK-OV-3 ovarian 97.2% | IGROV1 ovarian 88.4%
active: UO-31 renal -58.8% | TK-10 renal -43.1% | ACHN renal -87.7% | CCRF-CEM leukemia -25.6% | MOLT-4 leukemia -37.5% | SR leukemia -28.2% | OVCAR-8 ovarian -30% | OVCAR-4 ovarian -51.4% | OVCAR-3 ovarian -85.5% | HS 578T breast -17% | NCI/ADR-RES ovarian 9.25%

O=C1C=C(Nc2ccccc2)c2ncccc2C1=O
active: SK-MEL-2 melanoma -66.8% | EKVX NSCLC -85.3% | SN12C renal -88.8% | UO-31 renal -98.6% | TK-10 renal -96.9% | ACHN renal -98.3% | CAKI-1 renal -95.9% | A498 renal -87.5% | CCRF-CEM leukemia -29.9% | MOLT-4 leukemia -49.6% | SR leukemia -28.2% | OVCAR-8 ovarian -92.7% | OVCAR-5 ovarian -90.3% | OVCAR-4 ovarian -95.2% | SK-OV-3 ovarian -91.1% | IGROV1 ovarian -66.7% | OVCAR-3 ovarian -74.6% | HS 578T breast -8.31% | NCI/ADR-RES ovarian -24.8%

Cc1ccc(-c2nc3nc(-c4ccc(Cl)cc4)nc(N4CCCNCC4)c3o2)cc1
inactive: SK-MEL-2 melanoma 103% | EKVX NSCLC 123% | TK-10 renal 29.7% | A498 renal 95.2% | SK-OV-3 ovarian 117%
active: SN12C renal -86% | UO-31 renal -78.7% | ACHN renal -98.9% | CAKI-1 renal -92.3% | CCRF-CEM leukemia -72.6% | MOLT-4 leukemia -71.2% | SR leukemia -44.9% | OVCAR-8 ovarian -58.7% | OVCAR-5 ovarian -98.5% | OVCAR-4 ovarian -83.5% | IGROV1 ovarian -83.8% | OVCAR-3 ovarian -95.5% | HS 578T breast -50.8% | NCI/ADR-RES ovarian -66.9%

c1ccc(Cc2cccc[n+]2C(c2ccccc2)c2ccccc2)cc1
inactive: SK-MEL-2 melanoma 11.6% | EKVX NSCLC 30% | SN12C renal 71.5% | UO-31 renal 82.7% | TK-10 renal 62.9% | ACHN renal 94.7% | CAKI-1 renal 94.4% | A498 renal 90.1% | CCRF-CEM leukemia 48.6% | MOLT-4 leukemia 59.3% | SR leukemia 32.4% | OVCAR-8 ovarian 57.2% | OVCAR-5 ovarian 71.5% | OVCAR-4 ovarian 28.2% | SK-OV-3 ovarian 52.1% | IGROV1 ovarian 62.3% | OVCAR-3 ovarian 44.6% | HS 578T breast 90.6% | NCI/ADR-RES ovarian 104%

Cc1c(O)c(O)cc2c3c(oc12)CC(c1ccc2c(c1)OCO2)CC3=O (stereo not given)
inactive: SK-MEL-2 melanoma 83.8% | EKVX NSCLC 79% | SN12C renal 94.9% | UO-31 renal 56% | TK-10 renal 115% | ACHN renal 75.9% | CAKI-1 renal 98.6% | A498 renal 102% | CCRF-CEM leukemia 69.3% | MOLT-4 leukemia 84.4% | SR leukemia 75.6% | OVCAR-8 ovarian 94.8% | OVCAR-5 ovarian 113% | OVCAR-4 ovarian 89.4% | SK-OV-3 ovarian 85.4% | IGROV1 ovarian 38.6% | OVCAR-3 ovarian 86.4% | HS 578T breast 92.2% | NCI/ADR-RES ovarian 90.3%

CN(C)CCCn1c2c(c3ccc(N4CCNCC4)cc3c1=O)C(=O)c1ccccc1-2
inactive: SK-MEL-2 melanoma 39.6% | A498 renal 74.3% | HS 578T breast 49.1%
active: EKVX NSCLC -39% | SN12C renal 6.82% | UO-31 renal 2.6% | TK-10 renal -0.224% | ACHN renal -10.5% | CAKI-1 renal 5.62% | CCRF-CEM leukemia -4.22% | MOLT-4 leukemia -21.9% | SR leukemia -16.4% | OVCAR-8 ovarian -8.9% | OVCAR-4 ovarian -22.9% | SK-OV-3 ovarian 6.3% | IGROV1 ovarian 5.77% | OVCAR-3 ovarian -0.802% | NCI/ADR-RES ovarian -13.8%

COc1ccc2c(c1)oc1c(C)c3c(c(C)c12)C(=O)N(Nc1ccccc1)C3=O
inactive: SK-MEL-2 melanoma 99% | EKVX NSCLC 108% | SN12C renal 97% | UO-31 renal 84% | TK-10 renal 114% | ACHN renal 99.4% | CAKI-1 renal 91.5% | A498 renal 117% | CCRF-CEM leukemia 111% | MOLT-4 leukemia 99.8% | SR leukemia 104% | OVCAR-8 ovarian 104% | OVCAR-5 ovarian 92% | OVCAR-4 ovarian 100% | SK-OV-3 ovarian 92% | IGROV1 ovarian 102% | OVCAR-3 ovarian 105% | HS 578T breast 105% | NCI/ADR-RES ovarian 112%
